# This is a sample that favours compounds with a hit; in the whole collection about 2.7% have one here.
# PfG6PD inh: PfG6PD (Plasmodium falciparum) enzyme inhibition; PfGluPho enzyme, NADPH resazurin-diaphorase fluorescence; inhibition, % at 20 µM; 350,000 tested, 0.78% active; AID 504690;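 active = inhibition reaching at least a set limit at 20 µM in the primary screen, cut at about 59% in these data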;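 note: 0% = DMSO wells with substrate and 100% = DMSO wells lacking glucose-6-phosphate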
# KLK7 zymogen act: proKLK7 (human) activation, primary screen | purified proKLK7, EDANS-DABCYL substrate fluorescence; 100% is mature enzyme control, 0% vehicle | activation, % at 7 µM | 370,000 tested, 0.9% active;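 active = activation above the mean of all tested compounds plus 3 SD, computed per campaign excluding outliers beyond control limits, cut at about 13% in these data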
# Neddylation inh: blocks human cullin neddylation. P61081+Q13564. TR-FRET cullin neddylation, biochemical. calls only at 25 µM. 360,000 tested, 0.58% active; in the data active = inhibition above about 36%
# FAS-TE inh: inhibitors of human fatty acid synthase thioesterase domain | inhibition, % at 15 µM | P49327 | recombinant FAS-TE, OMFH fluorogenic substrate, fluorescence endpoint | 360,000 tested, 0.67% active;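 active = compounds whose normalised, plate-corrected inhibition of enzyme fluorescence in the single-dose primary screen is 50% or more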;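 note: 0% = DMSO with enzyme and 100% = substrate without enzyme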
# PfGluPho conf: confirmation of Plasmodium falciparum G6PD inhibitors | shares compounds with PfG6PD inh | recombinant PfGluPho, NADPH-diaphorase-resazurin fluorescence | inhibition, % at 20 µM | 2,400 tested, 34% active;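 active = inhibition of at least 50% at 20 µM in any single replicate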;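 note: 0% = DMSO with substrate and 100% = DMSO lacking glucose-6-phosphate substrate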
# Diaphorase 10uM: diaphorase inhibition or oxidation at 10 uM NADPH; diaphorase-coupled resazurin reduction, fluorescence, NADPH 10 uM; AID 504862; shares compounds with PfG6PD inh; inhibition, % at 20 µM; 820 tested, 39% active;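 active = average inhibition reaching 50% or more with the compound at 20 µM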;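 note: resorufin red fluorescence formed as diaphorase reduces resazurin using NADPH; 0% = DMSO with enzyme and 100% = DMSO without enzyme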
# Diaph ctr 30uM: inhibits diaphorase or oxidizes, flagging false PfG6PD hits; 820 tested, 29% active; AID 504863; shares compounds with PfG6PD inh; Diaphorase/resazurin coupled assay, resorufin fluorescence, 30 uM NADPH; inhibition, % at 20 µM;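 active = inhibition averaging 50% or more, tested at 20 µM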;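 note: 0% = DMSO with enzyme and 100% = DMSO wells lacking diaphorase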
# Starred values were filed as active, the others as inactive; i = inactive; . = no result shown; + = active, no number.
SMILES,PfG6PD inh,KLK7 zymogen act,Neddylation inh,FAS-TE inh,PfGluPho conf,others
C#CCNC(=O)C[C@H]1C[C@@]2(C(=O)OC)C(=C[C@H](COCc3ccccc3)O[C@@H]2C)N(Cc2ccc(Cl)cc2Cl)C1=O,.,1,.,.,.,
CCCCNS(=O)(=O)/C=C/c1ccc(OC)cc1CNC(=O)OC(C)(C)C,.,0,.,.,.,
CC(C)(C)c1ccc(C(=O)Nc2ccc(F)cc2)s1,86*,-1,i,12,7,
Cc1ccc(C(=O)N/N=C/c2ccc(-c3cccc(Cl)c3)o2)cn1,-1,3,i,9,.,
COc1ccc(N2C(=O)c3ccccc3NC2c2cccnc2)cc1 (stereo not given),2,0,i,-6,.,
O=C(/C=C/c1ccccc1)Nc1cccc(S(=O)(=O)Nc2ccccc2F)c1,71*,0,i,1,46,
CC(=O)N[C@@H](Cc1c[nH]c2ccccc12)C(=O)OCC(=O)Nc1cc(C)on1,-9,0,i,-2,.,
Nc1ccc2nc(-c3ccccc3)c(-c3ccccc3)nc2c1,79*,-8,i,-3,-1,
Cc1ccc(N(CC(=O)N/N=C/c2cccs2)S(C)(=O)=O)cc1,12,0,i,-8,.,
Cc1ccc(N(CC(=O)N/N=C/c2cccc(Br)c2)S(C)(=O)=O)cc1,115*,0,i,-9,86*,Diaphorase 10uM=79*;Diaph ctr 30uM=71*
COc1ccc(NS(=O)(=O)c2ccc(N3CCCC3)c(NC(=S)Nc3cccc(C)c3C)c2)cc1,80*,-1,i,36,53*,Diaphorase 10uM=-29;Diaph ctr 30uM=-12
COc1ccc2oc(C)c(C(=O)c3ccc([N+](=O)[O-])cc3)c2c1,67*,0,i,21,15,
Cc1ccc2cccc(S(=O)(=O)N3CCCc4ccccc43)c2n1,67*,-1,i,22,33,
CN(C)C(=O)/C(C#N)=C\c1cc(Br)c(Sc2ccc(Cl)cc2)o1,107*,.,i,49,-8,
CN1CCCCc2c1nc1ccccc1c2N (tested in a mixture with another compound),-14,-1,i,-5,.,
O=C(CCC(=O)Nc1ccc(F)cc1)N/N=C/c1cccc(Br)c1,113*,0,i,4,75*,Diaphorase 10uM=66*;Diaph ctr 30uM=59*
CC(C)C[C@H](NC(=O)c1ccccn1)C(=O)N1CCC[C@H]1C(=O)NCc1ccccc1,.,0,.,.,.,
CC(C)(C)c1ccc(N=C2SCC(=O)N2Cc2cccs2)cc1,64*,0,i,1,-20,
CCOc1ccc2c(c1)C(=O)C(=O)N2CC1COc2ccccc2O1 (stereo not given),63*,0,i,7,11,
CS(=O)(=O)Nc1cccc(C2=NN(C(=O)CCC(=O)O)C(c3cccs3)C2)c1 (stereo not given),-24,-2,i,-1,.,
O=S(=O)(Nc1ccc2oc(-c3ccccc3)nc2c1)c1ccccc1,88*,-13,.,18,38,
COc1c2ccoc2c(OCC=C(C)C)c2oc(=O)ccc12,68*,0,i,7,54*,Diaphorase 10uM=18;Diaph ctr 30uM=29
Cn1cc(SCC(=O)N2CCCc3ccccc32)c2ccccc21,60*,0,i,15,23,
CN(C(=O)NC1CCCCC1)[C@H]1C[C@H]2c3[nH]c4ccccc4c3CCN2C(=O)[C@H]1CO,5,-26,.,-9,.,
CCSC1=NSC2=NC(=O)/C(=C\c3coc4ccccc4c3=O)C(=N)N12,-17,-2,i,-73,.,
SMILES,PfG6PD inh,KLK7 zymogen act,Neddylation inh,FAS-TE inh,PfGluPho conf,others
CCOC(=O)C(C)On1c(-c2ccc(Cl)cc2)nc2ccc([N+](=O)[O-])cc21 (stereo not given),76*,0,i,23,9,
CC(C)CCCC(C)NC(=O)c1cc(S(=O)(=O)N2CCCCC2)ccc1N1CCOCC1 (stereo not given),-2,0,i,48,.,
CCOc1ccc(-n2c(SC/C=C/c3ccccc3)nnc2-c2ccco2)cc1,.,0,.,.,.,
CC(C)CSc1nc2c(c(=O)[nH]c(=O)n2C)n1CC(O)COc1cccc2ccccc12 (stereo not given),64*,0,i,-9,29,
O=c1ccn(-c2cccc(C(F)(F)F)c2)nc1-c1ccn(-c2cccc(Cl)c2)n1,87*,1,i,20,67*,Diaphorase 10uM=61*;Diaph ctr 30uM=57*
CC(=O)Nc1ccc(NC(=O)c2ccccc2Sc2ccc([N+](=O)[O-])cc2Cl)cc1,48,0,i,20,15,
CC(C)CNC(=O)c1cc([N+](=O)[O-])ccc1N1CCOCC1,-9,0,i,-3,.,
Oc1c(CN2CCOCC2)cc(CN2CCOCC2)c(O)c1O,82*,0,i,-7,64*,Diaphorase 10uM=52*;Diaph ctr 30uM=55*
C=CCNc1ccc2c(c1)OC[C@@H](CC(C)C)NS2(=O)=O,.,1,.,.,.,
Cc1onc(C(=O)Nc2sc3c(c2C(N)=O)CCCC3)c1[N+](=O)[O-],64*,0,i,-4,47,
Cc1ccc(CNC(=S)Nc2ccc3c(c2)c(=O)n(C)n3Cc2cccc(C(F)(F)F)c2)cc1,.,2,.,12,.,
CCN(CC(=O)Nc1ccc(NC(C)=O)cc1)C(=O)/C=C/c1cn(-c2ccccc2)nc1-c1cccs1,16,-23,+,16,.,
CN(Cc1ccccc1)S(=O)(=O)c1cccc(C(=O)OCc2ccc(Oc3ccccc3)cc2)c1,.,0,.,.,.,
CC(C)C(=O)N1CC[C@H]2[C@H](CCCN2Cc2ccccc2)C1,.,0,.,.,.,
Clc1ccccc1-c1nnc2sc(CCc3ccccc3)nn12,60*,1,i,-3,21,
COc1ccc(Cl)cc1CNC[C@H]1O[C@@H](n2ccc(N)nc2=O)[C@H](O)[C@@H]1O,6,0,i,-8,.,
COc1ccc(NC(=O)CSc2nnc(-c3cccc(O)c3)o2)cc1,80*,0,i,-3,39,
[O-][n+]1c2ccccc2cc2ccccc21,10,4,+,-4,.,
O=[N+]([O-])c1cccnc1N1CCN(Cc2ccc3c(c2)OCO3)CC1,4,0,i,22,.,
COC(=O)[C@]12C[C@H](CC(=O)NCc3ccc(OC)c(OC)c3)C(=O)N(Cc3ccc(Cl)cc3Cl)C1=C[C@H](C(C)(C)C)O[C@@H]2C,.,0,.,.,.,
Nc1ccccc1SSc1ccccc1N,69*,0,i,-14,44,
CCOC(=O)C(C)On1c(-c2ccccc2)nc2ccc([N+](=O)[O-])cc21 (stereo not given),62*,0,i,14,-10,
CSc1nc(-c2cccs2)c(C#N)c(=O)[nH]1,0,1,i,-4,.,
CCN(CC)C(=O)CSc1nc2c(sc(=S)n2-c2ccccc2)c(=O)n1-c1ccc(OC)cc1OC,79*,0,i,29,39,
O=C1C(SCCO)=C(SCCO)C(=O)c2ccccc21,119*,1,i,25,107*,Diaphorase 10uM=87*;Diaph ctr 30uM=84*
COc1cccc(NC(=O)c2cnn(-c3ccccc3)c2C)c1,63*,0,i,0,22,

# Source: PubChem BioAssay (several laboratories)
